Records with an inconclusive call do not appear. A call without a number means that no potency is given here. Calls of active or inactive are those of the source. The call rests on the fitted dose curve; in most records, active means well fitted cell-killing curve with a large enough effect in the repeat runs; inconclusive means weak or mixed curves, or effect the other way; inactive means no such curve, though single readings can be large or run the other way.
Test: qHTS assay to identify small molecule antagonists of the peroxisome proliferator-activated receptor gamma (PPARg) signaling pathway - cell viability counter screen (AID 743194); further: nearly all actives have a fitted effect of over 55% in size
Settings: PPARg-bla HEK293H viability, CellTiter-Glo luminescence, 17 h, co-treated with 50 nM rosiglitazone; series mostly up to 62.6 µM
Excerpt: U.S. Tox21 Program National Center for Advancing Translational Sciences [NCATS] NIH Chemical Genomics Center [NCGC] U.S. Environmental Protection Agency [EPA] National Institutes of Environmental Health Sciences [NIEHS] National Toxicology Program [NTP] U.S. Food and Drug Administration [FDA] Tox21 Assay Overview: The peroxisome proliferator-activated receptors (PPARs) are lipid-activated transcription factors of the nuclear receptor superfamily with three distinct subtypes namely PPAR alpha, PPAR delta (also called PPAR beta) and PPAR gamma (PPARg). All these subtypes heterodimerize with Retinoid X receptor (RXR) and these heterodimers regulate transcription of various genes. PPAR-gamma receptor (glitazone receptor) is involved in the regulation of glucose and lipid metabolism. To identify the compounds that activate PPAR-gamma signaling, GeneBLAzer PPAR gamma UAS-bla HEK293H cell line (Invitrogen, Carlsbad, CA, USA) containing a beta-lactamase reporter gene under the control of an Upstream Activator Sequence (UAS) was used to screen the Tox21 compound library. The cytotoxicity of the Tox21 compound library against the PPARg-bla cell line was tested in parallel by measuring the cell viability using CellTiter-Glo assay in the same wells.
Tox21 Assay Protocol Summary: PPARg-bla cells were dispensed at 3000 cells/5uL/well in 1536-well black wall/clear bottom plates using a Multidrop Combi (Thermo Fisher Scientific, Waltham, MA) dispenser. After the assay plates were incubated at 37 C and 5% CO2 for 5 h, 23 nL of compounds dissolved in DMSO, positive controls or DMSO only was transferred to the assay plate by a Pintool station (Kalypsys, San Diego, CA), followed by addition of 1ul Rosiglitazone (50 nM, final concentration in the wells). The assay plates were incubated at 37 C for 17 h, and then 1 uL of LiveBLAzerTM B/G FRET substrate was added using a Bioraptr Flying Reagent Dispenser (FRD) workstation (Beckman Coulter, Indianapolis, IN, USA). The assay plates were incubated at room temperature for 1 h and fluorescence intensity was measured by an Envision plate reader (PerkinElmer, Shelton, CT). For cell viability readout that measures cytotoxicity, 4 ul/well of CellTiter-Glo reagent was added into the assay plates using a Flying Reagent Dispenser. After 30 min incubation at room temperature, the luminescence intensity in the plates was measured using a ViewLux plate reader (PerkinElmer).

SMILES | Potency
Oc1ccc(Sc2ccc(O)cc2)cc1 | inactive
CC(C)c1ccccc1C(C)C | inactive
CCOC(=O)C1=NN(c2ccccc2)C(=O)C1 | inactive
Cc1cccc(C(C)(C)C)c1O | inactive
CCCCOC(=O)/C=C\C(=O)OCCCC | inactive
Cn1c(NCCN(CCO)CCCc2ccc([N+](=O)[O-])cc2)cc(=O)n(C)c1=O | inactive
CC(O)C1CCCCC1 (stereo not given) | inactive
c1ccc(-c2nc[nH]c2-c2ccccc2)cc1 | inactive
CCc1nn(C2CCCCC2)c2cc(C3(C#N)CCC(C(=O)O)CC3)ccc12 (stereo not given) | inactive
O=C=NC1CCC(CC2CCC(N=C=O)CC2)CC1 (stereo not given) | inactive
CCCC(=O)OCC | inactive
Nc1cnn([C@@H]2O[C@H](CO)[C@@H](O)[C@H]2O)c(=O)n1 | inactive
O=C(O)COC(=O)Cc1ccccc1Nc1c(Cl)cccc1Cl | inactive
CCCCOCCOCCOCCOCCO | inactive
CC(=O)NCCCS(=O)(=O)O | inactive
CCN(CC)C(C)=O | inactive
O=C1Nc2cc(Cl)ccc2Oc2ccccc21 | inactive
CCCOc1ccc2nc(NC(=O)OC)[nH]c2c1 | inactive
Nc1ccc(C(=O)N2CC3CC(CN(Cc4ccccc4)C3)C2)cc1 | inactive
OCC1CC2CC1C1CCC(CO)C21 (stereo not given) | inactive

SMILES | Potency
O=C(CC(=O)c1ccccc1)c1ccccc1 | inactive
C=CC[N+]1([C@H]2C[C@H]3[C@@H]4CC[C@H]5C[C@H](OC(C)=O)[C@@H](N6CCCCC6)C[C@]5(C)[C@H]4CC[C@]3(C)[C@H]2OC(=O)CC)CCCCC1 | inactive
O=C(Cl)c1c(Cl)cccc1Cl | inactive
C#CCOC(=O)[C@@H](C)Oc1ccc(Oc2ncc(Cl)cc2F)cc1 | inactive
O=C(O)/C=C/c1cnc[nH]1 | inactive
NC(N)=N/N=C/c1c(Cl)cccc1Cl | inactive
COc1ccccc1OC(=O)Oc1ccccc1OC | inactive
CCCCCCCCCCCCCCCCCBr | inactive
CC1(C)[C@H]2CC[C@]1(C)[C@H](O)C2 | inactive
CCCCOC(O)CC (stereo not given) | inactive
CCCCCOC(=O)COc1cc(N2C(=O)C3=C(CCCC3)C2=O)c(F)cc1Cl | inactive
CCCCCCCCCCCCCCC1CO1 (stereo not given) | inactive
Cn1c(=O)c2c(ncn2CC(O)CO)n(C)c1=O (stereo not given) | inactive
c1ccc(OCc2ccc(CCCN3CCOCC3)cc2)cc1 | inactive
CCN(CC)C(C)CN1c2ccccc2Sc2ccccc21 (stereo not given) | inactive
Cc1ccc(C)o1 | inactive
Nc1nc(N)c(-c2ccccc2)s1 | inactive
N#Cc1c(F)cccc1F | inactive
O=C(O)Cn1c(C(=O)Nc2nc(-c3ccccc3Cl)cs2)cc2ccccc21 | inactive
NCc1ccccc1 | inactive

Reference: PubChem BioAssay (Tox21)
